What all share (experiment): DAPPL (digital affinity profiling via proximity ligation, sequencing); 10 mM Tris-HCl pH 7.5, 50 mM NaCl, 1 mM DTT, 4% glycerol, room temperature, 30 min; GST-TFs on glutathione beads, 16-mer random dsDNA library, 0.1% formaldehyde crosslink after washing; high values mean tight binding
One test concerns the target T1, FLI1 (Homo sapiens, UniProt Q01543 1-452).
T1 sequence: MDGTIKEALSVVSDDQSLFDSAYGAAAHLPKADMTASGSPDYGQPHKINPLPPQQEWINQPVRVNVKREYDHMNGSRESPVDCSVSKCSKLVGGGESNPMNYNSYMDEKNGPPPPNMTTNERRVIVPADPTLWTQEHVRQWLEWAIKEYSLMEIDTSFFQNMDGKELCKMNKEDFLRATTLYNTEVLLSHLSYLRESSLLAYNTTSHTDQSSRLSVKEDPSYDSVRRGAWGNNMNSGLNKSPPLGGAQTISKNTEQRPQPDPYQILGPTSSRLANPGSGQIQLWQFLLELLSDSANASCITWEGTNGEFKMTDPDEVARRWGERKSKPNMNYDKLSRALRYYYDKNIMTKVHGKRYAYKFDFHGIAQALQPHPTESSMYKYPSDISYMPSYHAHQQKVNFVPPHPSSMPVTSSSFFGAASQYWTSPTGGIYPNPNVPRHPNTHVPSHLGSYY
Conditions: protein: recombinant; tags: N-terminal GST; dsDNA, one strand shown. The gist of the method:
(§1)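 Beads coated with glutathione captured GST-fused human transcription factors that had been expressed in yeast, and the factors were then given DNA barcodes and pooled with a tag-only sample. The pools were incubated with 200 nmole of a random double-stranded 16-mer DNA library in Tris/NaCl/DTT/glycerol buffer for 30 min at room temperature, washed, crosslinked with 0.1% formaldehyde and proximity-ligated with BsaI/T4 ligase at 37 °C for 1 h. PCR amplification and Illumina NextSeq500 sequencing came last. Binding signal is each hexamer's read frequency for a factor divided by its frequency for the tag-only sample.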

The target in another test is T2, ELK1 (Homo sapiens, UniProt P19419 1-428).
T2 sequence: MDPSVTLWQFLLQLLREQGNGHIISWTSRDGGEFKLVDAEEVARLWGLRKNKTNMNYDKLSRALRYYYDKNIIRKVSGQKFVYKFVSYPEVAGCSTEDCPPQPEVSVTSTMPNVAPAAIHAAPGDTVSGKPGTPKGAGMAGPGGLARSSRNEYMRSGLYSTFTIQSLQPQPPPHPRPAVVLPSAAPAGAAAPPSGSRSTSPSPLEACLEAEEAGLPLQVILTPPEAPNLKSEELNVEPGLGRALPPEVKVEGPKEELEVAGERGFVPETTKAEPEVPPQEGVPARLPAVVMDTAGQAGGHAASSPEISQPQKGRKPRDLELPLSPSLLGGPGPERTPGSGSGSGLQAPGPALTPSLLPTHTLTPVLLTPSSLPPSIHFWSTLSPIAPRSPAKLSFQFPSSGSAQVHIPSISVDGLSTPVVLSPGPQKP
Conditions: protein: recombinant; tags: N-terminal GST; dsDNA, one strand shown. The gist of the method: as §1

The next test deals with T3, GABPA (Homo sapiens, UniProt Q06546 1-454).
T3 sequence: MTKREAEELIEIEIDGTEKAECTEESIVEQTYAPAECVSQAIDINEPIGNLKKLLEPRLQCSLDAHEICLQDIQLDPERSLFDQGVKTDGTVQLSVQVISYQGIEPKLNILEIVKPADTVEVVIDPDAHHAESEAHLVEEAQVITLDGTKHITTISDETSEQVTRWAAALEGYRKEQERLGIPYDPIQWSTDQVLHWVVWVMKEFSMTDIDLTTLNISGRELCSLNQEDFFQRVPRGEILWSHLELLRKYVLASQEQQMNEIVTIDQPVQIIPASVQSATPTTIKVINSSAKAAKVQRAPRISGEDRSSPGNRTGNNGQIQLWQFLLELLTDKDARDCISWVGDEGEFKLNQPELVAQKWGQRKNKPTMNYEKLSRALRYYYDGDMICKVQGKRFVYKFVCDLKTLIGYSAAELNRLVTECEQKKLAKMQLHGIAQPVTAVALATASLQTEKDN
The conditions noted are these: protein: recombinant; tags: N-terminal GST; dsDNA, one strand shown. The gist of the method: as §1

In another test the target is T4, ERG (Homo sapiens, UniProt P11308 1-479).
T4 sequence: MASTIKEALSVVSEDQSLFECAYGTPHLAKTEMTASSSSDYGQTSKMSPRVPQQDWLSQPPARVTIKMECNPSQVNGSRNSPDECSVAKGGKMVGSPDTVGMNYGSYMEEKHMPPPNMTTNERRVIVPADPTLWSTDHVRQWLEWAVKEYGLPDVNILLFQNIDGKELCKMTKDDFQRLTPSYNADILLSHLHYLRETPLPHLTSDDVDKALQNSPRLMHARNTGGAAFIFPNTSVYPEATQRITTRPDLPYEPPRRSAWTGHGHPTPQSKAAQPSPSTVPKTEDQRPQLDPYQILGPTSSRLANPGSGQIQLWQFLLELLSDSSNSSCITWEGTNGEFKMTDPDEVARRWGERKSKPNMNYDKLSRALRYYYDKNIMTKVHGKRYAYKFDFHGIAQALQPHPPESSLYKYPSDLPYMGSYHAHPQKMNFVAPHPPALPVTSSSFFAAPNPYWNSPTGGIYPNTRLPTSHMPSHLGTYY
The conditions noted are these: protein: recombinant; tags: N-terminal GST; dsDNA, one strand shown. The gist of the method:
as §1

A further test addresses ELF1 (Homo sapiens, UniProt P32519 1-619). The conditions noted are these: protein: recombinant; tags: N-terminal GST; dsDNA, one strand shown. The gist of the method:
as §1

The next test addresses T5, EHF (Homo sapiens, UniProt Q9NZC4 1-300).
T5 sequence: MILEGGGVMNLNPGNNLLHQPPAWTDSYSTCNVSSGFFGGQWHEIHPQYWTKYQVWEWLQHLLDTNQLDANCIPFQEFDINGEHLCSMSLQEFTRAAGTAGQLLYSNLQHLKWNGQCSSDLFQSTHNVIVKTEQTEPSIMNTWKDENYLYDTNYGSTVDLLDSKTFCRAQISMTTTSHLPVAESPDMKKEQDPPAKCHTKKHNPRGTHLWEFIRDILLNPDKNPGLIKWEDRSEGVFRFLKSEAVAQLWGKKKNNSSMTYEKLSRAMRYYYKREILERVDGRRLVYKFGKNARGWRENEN
Conditions: protein: recombinant; tags: N-terminal GST; dsDNA, one strand shown. The gist of the method:
as §1

A further test concerns the target SPI1 (Homo sapiens, UniProt P17947 1-270). The conditions noted are these: protein: recombinant; tags: N-terminal GST; dsDNA, one strand shown. The gist of the method:
as §1

Another test has as its target SPIB (Homo sapiens, UniProt Q01892 1-262). The conditions noted are these: protein: recombinant; tags: N-terminal GST; dsDNA, one strand shown. The gist of the method: as §1
The target of the next test is T6, ELK3 (Homo sapiens, UniProt P41970 1-407).
T6 sequence: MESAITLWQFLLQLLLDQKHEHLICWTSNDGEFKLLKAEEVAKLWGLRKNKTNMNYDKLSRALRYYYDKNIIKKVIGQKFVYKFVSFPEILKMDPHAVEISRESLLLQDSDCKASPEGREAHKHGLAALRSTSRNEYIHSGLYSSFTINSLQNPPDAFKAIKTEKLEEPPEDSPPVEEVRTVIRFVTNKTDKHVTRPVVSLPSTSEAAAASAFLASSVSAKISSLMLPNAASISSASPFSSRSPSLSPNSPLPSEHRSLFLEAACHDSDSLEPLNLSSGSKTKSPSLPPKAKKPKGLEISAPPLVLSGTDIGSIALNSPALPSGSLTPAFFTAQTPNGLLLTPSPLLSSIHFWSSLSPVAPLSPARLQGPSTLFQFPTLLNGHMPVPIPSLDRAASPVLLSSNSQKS
Conditions: protein: recombinant; tags: N-terminal GST; dsDNA, one strand shown. The gist of the method:
as §1

For another test, the target named is T7, FEV (Homo sapiens, UniProt Q99581 1-238).
T7 sequence: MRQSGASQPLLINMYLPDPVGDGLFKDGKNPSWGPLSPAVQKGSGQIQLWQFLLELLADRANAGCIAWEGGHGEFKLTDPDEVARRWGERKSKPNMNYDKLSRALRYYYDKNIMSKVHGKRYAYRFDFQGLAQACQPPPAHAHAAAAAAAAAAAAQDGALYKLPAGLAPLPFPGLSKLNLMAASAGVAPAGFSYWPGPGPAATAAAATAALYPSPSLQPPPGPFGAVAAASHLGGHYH
The conditions noted are these: protein: recombinant; tags: N-terminal GST; dsDNA, one strand shown. The gist of the method:
as §1

For a further test, the target named is ETV5 (Homo sapiens, UniProt P41161 1-510). The conditions noted are these: protein: recombinant; tags: N-terminal GST; dsDNA, one strand shown. The gist of the method: as §1
Chain of ETV5 (P41161 whole entry): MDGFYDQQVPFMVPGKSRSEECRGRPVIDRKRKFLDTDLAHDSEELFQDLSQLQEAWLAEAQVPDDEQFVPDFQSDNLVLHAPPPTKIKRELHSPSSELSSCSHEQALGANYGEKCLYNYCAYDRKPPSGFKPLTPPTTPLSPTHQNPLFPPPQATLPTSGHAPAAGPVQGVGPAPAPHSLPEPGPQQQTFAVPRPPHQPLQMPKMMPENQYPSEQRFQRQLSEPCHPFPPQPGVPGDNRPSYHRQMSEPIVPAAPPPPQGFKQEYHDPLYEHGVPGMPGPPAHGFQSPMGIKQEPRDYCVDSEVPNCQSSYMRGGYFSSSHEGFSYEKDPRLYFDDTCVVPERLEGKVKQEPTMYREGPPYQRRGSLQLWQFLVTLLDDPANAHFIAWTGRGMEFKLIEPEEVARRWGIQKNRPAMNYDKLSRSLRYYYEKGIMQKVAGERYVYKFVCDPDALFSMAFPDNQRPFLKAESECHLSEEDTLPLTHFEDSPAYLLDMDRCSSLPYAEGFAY
The next test deals with HSF1 (Homo sapiens, UniProt Q00613 1-529). Conditions: protein: recombinant; tags: N-terminal GST; chain copies: 3; dsDNA, one strand shown. The gist of the method: as §1
Chain of HSF1 (Q00613 whole entry): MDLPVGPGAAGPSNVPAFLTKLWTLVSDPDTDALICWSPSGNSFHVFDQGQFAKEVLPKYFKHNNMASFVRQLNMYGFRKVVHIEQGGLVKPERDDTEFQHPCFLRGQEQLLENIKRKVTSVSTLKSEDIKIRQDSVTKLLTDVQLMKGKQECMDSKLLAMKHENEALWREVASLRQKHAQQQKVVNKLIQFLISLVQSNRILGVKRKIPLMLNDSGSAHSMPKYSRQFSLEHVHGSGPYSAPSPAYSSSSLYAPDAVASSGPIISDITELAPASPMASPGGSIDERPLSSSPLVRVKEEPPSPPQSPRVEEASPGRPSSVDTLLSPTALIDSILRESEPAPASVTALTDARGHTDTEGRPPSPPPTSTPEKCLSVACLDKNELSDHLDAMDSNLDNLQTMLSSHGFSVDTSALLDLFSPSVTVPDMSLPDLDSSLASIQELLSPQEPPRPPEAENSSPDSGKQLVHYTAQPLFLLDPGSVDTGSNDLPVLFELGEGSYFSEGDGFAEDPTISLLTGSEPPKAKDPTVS
Another test has as its target T8, SPIC (Homo sapiens, UniProt Q8N5J4 1-248).
T8 sequence: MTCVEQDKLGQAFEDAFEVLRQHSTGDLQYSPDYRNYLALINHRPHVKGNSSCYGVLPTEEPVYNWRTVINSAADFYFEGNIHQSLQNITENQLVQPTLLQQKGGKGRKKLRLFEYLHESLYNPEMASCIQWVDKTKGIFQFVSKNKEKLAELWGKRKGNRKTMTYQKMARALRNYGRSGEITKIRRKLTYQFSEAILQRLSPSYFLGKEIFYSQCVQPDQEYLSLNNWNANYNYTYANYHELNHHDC
The conditions noted are these: protein: recombinant; tags: N-terminal GST; dsDNA, one strand shown. The gist of the method:
as §1

For the next test, the target named is ELF4 (Homo sapiens, UniProt Q99607 1-663). The conditions noted are these: protein: recombinant; tags: N-terminal GST; dsDNA, one strand shown. The gist of the method:
as §1

The target of the next test is T9, ELK4 (Homo sapiens, UniProt P28324-2 1-405).
T9 sequence: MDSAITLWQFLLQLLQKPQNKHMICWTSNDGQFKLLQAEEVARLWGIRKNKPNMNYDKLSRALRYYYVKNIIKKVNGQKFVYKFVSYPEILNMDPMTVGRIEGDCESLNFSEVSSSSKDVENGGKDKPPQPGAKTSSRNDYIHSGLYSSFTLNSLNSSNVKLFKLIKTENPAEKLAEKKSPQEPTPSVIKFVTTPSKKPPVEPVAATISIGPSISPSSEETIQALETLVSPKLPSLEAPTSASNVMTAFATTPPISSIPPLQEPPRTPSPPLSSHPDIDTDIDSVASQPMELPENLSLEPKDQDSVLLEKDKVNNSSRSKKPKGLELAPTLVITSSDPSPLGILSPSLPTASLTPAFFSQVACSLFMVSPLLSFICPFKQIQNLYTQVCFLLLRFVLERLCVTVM
Conditions: protein: recombinant; tags: N-terminal GST; dsDNA, one strand shown. The gist of the method:
as §1

Another test deals with T10, ETV2 (Homo sapiens, UniProt O00321 1-342).
T10 sequence: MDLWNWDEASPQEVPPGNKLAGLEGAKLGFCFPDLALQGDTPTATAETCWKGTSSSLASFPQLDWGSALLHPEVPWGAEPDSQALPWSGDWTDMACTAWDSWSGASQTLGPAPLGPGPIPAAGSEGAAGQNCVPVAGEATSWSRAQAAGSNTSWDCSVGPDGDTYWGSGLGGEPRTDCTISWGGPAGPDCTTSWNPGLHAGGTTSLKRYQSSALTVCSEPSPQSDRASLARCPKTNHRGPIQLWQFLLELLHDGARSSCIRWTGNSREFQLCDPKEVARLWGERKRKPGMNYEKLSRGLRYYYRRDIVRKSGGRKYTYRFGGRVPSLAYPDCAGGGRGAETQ
The conditions noted are these: protein: recombinant; tags: N-terminal GST; dsDNA, one strand shown. The gist of the method:
as §1

Another test has as its target T11, ELF3 (Homo sapiens, UniProt P78545 1-371).
T11 sequence: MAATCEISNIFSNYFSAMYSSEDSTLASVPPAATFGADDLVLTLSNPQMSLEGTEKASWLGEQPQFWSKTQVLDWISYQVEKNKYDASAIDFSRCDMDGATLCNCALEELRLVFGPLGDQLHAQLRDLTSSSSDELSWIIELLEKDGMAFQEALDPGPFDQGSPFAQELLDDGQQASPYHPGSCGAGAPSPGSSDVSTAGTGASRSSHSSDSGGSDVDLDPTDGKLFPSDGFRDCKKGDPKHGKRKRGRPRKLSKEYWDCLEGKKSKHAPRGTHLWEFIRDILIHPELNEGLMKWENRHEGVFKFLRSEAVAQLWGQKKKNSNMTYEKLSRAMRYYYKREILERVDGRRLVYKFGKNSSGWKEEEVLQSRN
The conditions noted are these: protein: recombinant; tags: N-terminal GST; dsDNA, one strand shown. The gist of the method:
as §1

A further test deals with CRX (Homo sapiens, UniProt O43186 1-299). The conditions noted are these: protein: recombinant; tags: N-terminal GST; dsDNA, one strand shown. The gist of the method: as §1
Chain of CRX (O43186 whole entry): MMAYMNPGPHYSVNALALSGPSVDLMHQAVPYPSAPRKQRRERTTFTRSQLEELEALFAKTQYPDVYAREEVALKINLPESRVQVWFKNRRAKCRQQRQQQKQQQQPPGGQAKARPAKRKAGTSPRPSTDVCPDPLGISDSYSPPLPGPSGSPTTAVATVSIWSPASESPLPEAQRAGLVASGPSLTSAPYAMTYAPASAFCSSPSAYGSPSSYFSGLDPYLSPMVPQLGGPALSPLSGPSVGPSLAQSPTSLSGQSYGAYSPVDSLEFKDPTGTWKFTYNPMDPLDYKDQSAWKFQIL
Another test addresses ETV1 (Homo sapiens, UniProt P50549 1-477). The conditions noted are these: protein: recombinant; tags: N-terminal GST; dsDNA, one strand shown. The gist of the method: as §1

Chain of ETV1 (P50549 whole entry): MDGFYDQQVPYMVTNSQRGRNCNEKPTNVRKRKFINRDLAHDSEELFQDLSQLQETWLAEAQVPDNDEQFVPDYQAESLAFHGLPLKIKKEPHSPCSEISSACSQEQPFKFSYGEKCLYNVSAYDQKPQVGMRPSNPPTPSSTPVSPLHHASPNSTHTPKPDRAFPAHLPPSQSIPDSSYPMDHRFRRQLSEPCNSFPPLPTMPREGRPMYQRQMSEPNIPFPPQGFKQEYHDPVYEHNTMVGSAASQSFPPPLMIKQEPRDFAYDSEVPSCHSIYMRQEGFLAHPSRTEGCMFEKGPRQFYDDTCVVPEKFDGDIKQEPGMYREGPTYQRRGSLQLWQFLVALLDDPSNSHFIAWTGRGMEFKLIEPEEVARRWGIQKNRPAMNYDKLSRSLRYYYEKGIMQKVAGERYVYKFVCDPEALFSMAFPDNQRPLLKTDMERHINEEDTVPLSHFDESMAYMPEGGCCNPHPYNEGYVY
Chain of ELF4 (Q99607 whole entry): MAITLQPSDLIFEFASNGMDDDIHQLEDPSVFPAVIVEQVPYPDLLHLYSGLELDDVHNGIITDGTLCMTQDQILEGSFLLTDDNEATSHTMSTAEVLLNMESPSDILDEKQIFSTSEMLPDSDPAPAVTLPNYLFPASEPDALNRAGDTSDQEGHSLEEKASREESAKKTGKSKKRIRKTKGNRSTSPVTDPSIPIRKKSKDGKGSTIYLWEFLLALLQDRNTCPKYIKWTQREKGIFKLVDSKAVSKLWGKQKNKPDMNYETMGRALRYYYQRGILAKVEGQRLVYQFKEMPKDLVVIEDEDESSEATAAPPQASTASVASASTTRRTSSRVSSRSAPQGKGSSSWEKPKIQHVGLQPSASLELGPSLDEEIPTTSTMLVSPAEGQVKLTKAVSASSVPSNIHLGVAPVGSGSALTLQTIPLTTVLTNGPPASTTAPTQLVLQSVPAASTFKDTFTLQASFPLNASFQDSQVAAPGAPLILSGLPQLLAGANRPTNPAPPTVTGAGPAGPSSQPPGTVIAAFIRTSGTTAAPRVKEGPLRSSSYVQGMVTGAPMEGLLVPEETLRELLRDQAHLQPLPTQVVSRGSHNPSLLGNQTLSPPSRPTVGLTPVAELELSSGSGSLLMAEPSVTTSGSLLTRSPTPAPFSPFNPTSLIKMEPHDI
Chain of SPIB (Q01892 whole entry): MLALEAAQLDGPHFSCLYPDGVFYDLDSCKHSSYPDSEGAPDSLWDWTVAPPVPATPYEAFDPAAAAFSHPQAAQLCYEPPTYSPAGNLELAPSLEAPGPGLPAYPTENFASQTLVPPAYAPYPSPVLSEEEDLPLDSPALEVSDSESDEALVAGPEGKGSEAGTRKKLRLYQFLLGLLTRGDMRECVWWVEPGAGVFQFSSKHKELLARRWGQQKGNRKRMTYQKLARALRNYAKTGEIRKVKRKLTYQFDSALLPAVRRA
Chain of ELF1 (P32519 whole entry): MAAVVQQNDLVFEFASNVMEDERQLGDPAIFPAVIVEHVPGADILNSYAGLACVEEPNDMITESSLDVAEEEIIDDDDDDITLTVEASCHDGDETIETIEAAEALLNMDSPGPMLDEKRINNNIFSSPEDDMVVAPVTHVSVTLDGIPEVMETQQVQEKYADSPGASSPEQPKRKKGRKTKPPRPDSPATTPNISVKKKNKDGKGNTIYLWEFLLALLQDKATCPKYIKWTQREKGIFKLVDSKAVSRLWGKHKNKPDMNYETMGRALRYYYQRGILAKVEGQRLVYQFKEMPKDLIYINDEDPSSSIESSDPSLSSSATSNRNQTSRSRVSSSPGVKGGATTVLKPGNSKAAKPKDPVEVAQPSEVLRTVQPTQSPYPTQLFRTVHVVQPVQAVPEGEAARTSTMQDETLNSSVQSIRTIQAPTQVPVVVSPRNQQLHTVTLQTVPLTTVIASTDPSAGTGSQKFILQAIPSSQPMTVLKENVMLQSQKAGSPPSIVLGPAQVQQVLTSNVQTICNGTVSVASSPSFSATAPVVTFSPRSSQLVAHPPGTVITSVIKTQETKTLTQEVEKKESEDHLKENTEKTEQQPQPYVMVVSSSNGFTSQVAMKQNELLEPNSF

Take CTCGAA: the binding signal was 1.23 fold enrichment (6-mer frequency, TF over GST control) with FLI1; 1.12 fold enrichment (6-mer frequency, TF over GST control) in the test with ELK1; 1.26 fold enrichment (6-mer frequency, TF over GST control) in the test with GABPA; 1.13 fold enrichment (6-mer frequency, TF over GST control) with ERG; 1.18 fold enrichment (6-mer frequency, TF over GST control) with ELF1; 1.21 fold enrichment (6-mer frequency, TF over GST control) with EHF. Also, the binding signal in the test with SPI1 is 1.17 fold enrichment (6-mer frequency, TF over GST control); with SPIB, 1.12 fold enrichment (6-mer frequency, TF over GST control); in the test with ELK3, 1.21 fold enrichment (6-mer frequency, TF over GST control); with FEV, 1.17 fold enrichment (6-mer frequency, TF over GST control); in the test with ETV5, 1.2 fold enrichment (6-mer frequency, TF over GST control); with HSF1 it was 4.2 fold enrichment (6-mer frequency, TF over GST control). In addition, the binding signal in the test with SPIC was 1.15 fold enrichment (6-mer frequency, TF over GST control); with ELF4, 1.2 fold enrichment (6-mer frequency, TF over GST control); with ELK4, 1.34 fold enrichment (6-mer frequency, TF over GST control); in the test with ETV2, 1.16 fold enrichment (6-mer frequency, TF over GST control); with ELF3, 1.11 fold enrichment (6-mer frequency, TF over GST control); with CRX, 1.9 fold enrichment (6-mer frequency, TF over GST control). In addition, in the test with ETV1, the binding signal is 1.1 fold enrichment (6-mer frequency, TF over GST control).

These data come from publication PMC7862700, “An all-to-all approach to the identification of sequence-specific readers for epigenetic DNA modifications on cytosine”.
